# Screens deposited in PubChem by several laboratories.
# Hits are enriched below; roughly 1.8% of the tested compounds scored in any of these assays.
# Gli-Sufu antag: antagonists of Gli-Sufu signaling; Sufu-KO-LIGHT fibroblasts, Gli luciferase reporter luminescence; inhibition, % at 5 µM; hit rate 0.74% among 340,000;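 active = inhibition above about 55%, limit read from the data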;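 also: 0% = DMSO-treated cells and 100% = wells with medium but no cells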
# Jurkat NFkB inh: lowers PMA/ionomycin-induced NF-kB signal in Jurkat cells. PMA/ionomycin-induced NF-kB luciferase reporter, luminescence. inhibition, % at 4 µM. hit rate 0.53% among 330,000; in the data active = inhibition above about 50%
# 697 NFkB inh: inhibitors of the PMA/ionomycin-induced NF-kB reporter in 697 B cells. 697 B-cell NF-kB luciferase reporter, 16 h. inhibition, % at 4 µM. hit rate 0.33% among 330,000. AID 435022; in the data active = inhibition above about 35%
# Beta apoptosis: beta cell apoptosis inhibition. hit rate 0.8% among 300,000. INS-1E cytokine-induced death, ATP luminescence, 48 h; percent of positive-control rescue, neutral wells zero. AID 435005. protection from apoptosis, % (concentration not given with the values);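 active = Every replicate reaches about 75%, or at least half do and their mean reaches it too, limit read from the data; inconclusive = At least half of replicates reach the limit but their mean does not; inactive = Under half of replicates reach the limit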;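 also: 0% = cytokine-treated negative control wells and 100% = positive control rescue; higher means more ATP so stronger rescue from cytokine killing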
# Gli-Sufu confirm: confirmation of Gli-SUFU pathway antagonists; AID 602428; hit rate 40% among 2,500; shares compounds with Gli-Sufu antag; Sufu-KO-LIGHT cells, Gli luciferase reporter, luminescence; inhibition, % at 5 µM;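 active = mean inhibition at 5 µM reaching about 45%, limit read from the data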;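 also: plate controls were DMSO-treated cells for no effect and wells lacking cells for full effect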
# SufuKO cytotox: cytotoxic in Gli-SUFU antagonist counter-screen; cytotoxicity, % at 5 µM; AID 651994; shares compounds with Gli-Sufu antag; Sufu-KO-LIGHT cells cytotoxicity, ATP luminescence; hit rate 32% among 2,500;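 active = mean cytotoxicity at 5 µM above about 25%, limit read from the data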;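 also: cells exposed to compound overnight for roughly 16 to 18 hours; plate controls were DMSO wells with cells for no effect and medium without cells for full effect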
# Wnt3a cs: inhibits Wnt3a reporter, counter-screen for Gli-SUFU antagonists | shares compounds with Gli-Sufu antag | Wnt-LIGHT cells, Wnt3a-driven luciferase reporter, luminescence | inhibition, % at 6.25 µM | hit rate 20% among 2,500 | AID 651995;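 active = mean inhibition above about 25%, limit read from the data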
# An asterisk follows results filed as active; ? = inconclusive; · = no result given.
SMILES,Gli-Sufu antag,Jurkat NFkB inh,697 NFkB inh,Beta apoptosis,Gli-Sufu confirm,SufuKO cytotox,Wnt3a cs
Cc1cc(C)cc(C(=O)NC2CC(C)(C)NC(C)(C)C2)c1,-16.0,-11.3,0.5,·,·,·,·
Cc1cc(C)c(OCC(=O)Nc2ccc(S(=O)(=O)N3CCCC3)cc2)c(C)c1,97.7*,15.4,5.3,2.7,20.4,25.5*,-23.5
COc1cc(OC)cc(C(=O)N2CC(=O)Nc3ccccc32)c1,54.7,48.6,-14.8,15.4,28.6,48.5*,-50.4
O=C(Nc1ccc(S(=O)(=O)N2CCCCC2)cc1)c1ccncc1,19.9,-2.9,-24.9,8.7,·,·,·
CCOc1ccc(OCc2ccc(C(=O)OCc3ccccn3)o2)cc1,-84.8,24.2,-23.1,-3.2,·,·,·
COC(=O)c1ccc(NC(=O)CNC(=O)C2CCCCC2)cc1,93.8*,-18.8,-5.7,-5.0,5.5,-4.1,-11.2
CC(NC(=O)c1cc(COc2ccc3ncccc3c2)on1)c1ccc(F)cc1 (stereo not drawn),57.8*,35.5,-32.0,105.0*,63.7*,42.9*,15.5
COc1ccc(S(=O)(=O)Nc2ccccc2Cl)cc1NC(C)=O,51.5,10.5,17.6,-9.5,11.8,-1.7,-0.3
CCOC(=O)N1CCN(C(=S)NC)CC1,2.6,-4.1,-2.8,2.2,·,·,·
Cc1ccc(C)c(N/C(N)=N/c2nc(C)cc(C)n2)c1,10.8,3.8,-28.7,-7.6,·,·,·
O=C(Nc1cccc2ncccc12)c1cc(Br)ccc1Cl,-3.6,0.4,0.4,-6.5,·,·,·
Nc1ccc(C(=O)OCCCc2nc3cc4ccccc4cc3[nH]2)cc1,-4.3,0.8,-38.2,-0.8,·,·,·
O=C(c1ccc(CSc2nc3ccncc3[nH]2)cc1)N1CCN(c2cccc(Cl)c2)CC1,58.3*,31.1,-19.7,66.5,67.2*,42.3*,8.1
COc1ccc(N2CCN(S(=O)(=O)c3ccc(C(=O)NCc4ccco4)cc3)CC2)cc1,6.1,5.6,-13.6,·,·,·,·
O=C(CSc1nnc(COc2ccccc2)o1)c1ccccc1,-19.2,15.1,34.9,-3.2,·,·,·
CCc1ccc(-n2cc(-c3ccc(F)cc3)[n+]3c2SCCC3)cc1,85.5*,38.7,24.2,109.7*,89.6*,44.8*,32.9*
CCOc1ccc([N+](=O)[O-])cc1CNC1CCCCCCC1,51.8,0.8,-23.2,2.4,20.7,7.0,-19.1
COc1ccc(-n2cc(-c3ccccc3)[n+]3c2CCCCC3)cc1,85.2*,32.4,-12.3,99.1*,87.2*,28.2*,37.1*
O=C(Nc1ccccn1)c1ccc([N+](=O)[O-])cc1Cl,1.8,12.2,15.0,1.6,·,·,·
COCCCn1c2nc3ccccc3nc2c2c(=O)n(Cc3cccs3)cnc21,·,8.6,28.1,0.3,·,·,·
CCOc1ccc(-n2c(-c3ccc(Br)cc3)c[n+]3c2CCCCC3)cc1,86.1*,29.9,-1.2,117.9*,88.2*,46.3*,22.6
CC1Cc2cc(S(=O)(=O)N3CCC(C(=O)N4CCN(c5ccccc5F)CC4)CC3)ccc2N1C(=O)C1CC1 (stereo not drawn),54.4,6.7,1.7,74.9*,62.1*,24.1,5.5
COC(=O)c1cc(S(=O)(=O)N2CCN(c3ccc(C(C)=O)cc3)CC2)c[nH]1,61.5*,8.5,-10.6,1.2,18.7,-0.7,-27.3
O=C(NCCCN1CCOCC1)c1ccc2c(=O)n(Cc3ccc(Cl)cc3)c(=S)[nH]c2c1,50.4,-6.6,-18.6,·,22.8,25.4*,-49.4
C=CCN=C(NC#N)SC,58.2*,-2.8,0.7,·,14.6,8.5,8.9
O=C(/C=C/Nc1ccc(F)cc1F)c1ccco1,-98.6,-64.0,-153.5,5.3,·,·,·
Cc1cc[n+](CC[n+]2ccc(C)cc2)cc1,-4.9,-14.2,7.1,1.2,·,·,·
CN1N=C(N)c2cn(C3OC(COP(=O)(O)O)C(O)C3O)c3ncnc1c23 (stereo not drawn),89.0*,·,·,·,85.6*,62.8*,70.7*
